Several values for one entry are separate records, joined by “and”; a condition that tells them apart may be missing. Equal entries are not always repeated. About 2,000 (36%) of roughly 5,500 compounds were called active. Inconclusive results (about 18%) are left out. No stated cut-off is given here; in the data, active means normalized growth mostly below about 0.91 (no sharp cut-off); inconclusive means no clear call, values can overlap the other calls; inactive means mostly above about 0.92. This is one part of the list.
Test: chemical genetic growth profiling, strain panel (AID 1159580);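 further: tested at 20 µM; growth read once vehicle control cultures reached saturation at 30 °C; 1 = growth at the plate median or of vehicle wells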
Conditions: S. cerevisiae deletion strains, growth OD

Measured: normalized growth

O=c1c(O)c(-c2ccccc2)oc2ccc3occc3c12
inactive: locus YAL013W, strain DEP1, stronger effect = lower value 0.925 | locus YAL021C, strain ccr4, stronger effect = lower value 0.987 | locus YBR021W, strain FUR4, stronger effect = lower value 0.889 | locus YBR171W, strain sec66, stronger effect = lower value 0.962 | locus YBR229C, strain ROT2, stronger effect = lower value 0.955 | locus YCR088W, strain abp1, stronger effect = lower value 0.93 | locus YDL005C, strain med2, stronger effect = lower value 0.951 | locus YDL185W, strain tfp1, stronger effect = lower value 0.938 | locus YDR001C, strain nth1, stronger effect = lower value 0.956 | locus YDR069C, strain doa4, stronger effect = lower value 0.941 | locus YDR150W, strain NUM1, stronger effect = lower value 0.954 | locus YDR334W, strain swr1, stronger effect = lower value 0.913 | locus YEL061C, strain CIN8, stronger effect = lower value 0.93 | locus YFR010W, strain ubp6, stronger effect = lower value 0.926 | locus YGL167C, strain pmr1, stronger effect = lower value 0.919 | locus YHR013C, strain ard1, stronger effect = lower value 0.921 | locus YHR027C, strain rpn1, stronger effect = lower value 0.937 | locus YHR079C, strain IRE1, stronger effect = lower value 0.956 | locus YIL073C, strain SPO22, stronger effect = lower value 0.733 | locus YJL115W, strain asf1, stronger effect = lower value 0.943 | locus YJL134W, strain LCB3, stronger effect = lower value 0.956 | locus YJL154C, strain vps35, stronger effect = lower value 0.939 | locus YJR066W, strain TOR1, stronger effect = lower value 0.883
0.437 (active) and 0.978 (inactive): locus YJL095W, strain BCK1, stronger effect = lower value
active: locus YAL026C, strain drs2, stronger effect = lower value 0.808 | locus YAL030W, strain snc1, stronger effect = lower value 0.902 | locus YBL061C, strain skt5, stronger effect = lower value 0.811 | locus YBR009C, strain hhf1, stronger effect = lower value 0.627 | locus YBR023C, strain chs3, stronger effect = lower value 0.71 | locus YBR231C, strain swc5, stronger effect = lower value 0.799 | locus YBR279W, strain paf1, stronger effect = lower value 0.796 | locus YCL011C, strain gbp2, stronger effect = lower value 0.814 | locus YCL016C, strain dcc1, stronger effect = lower value 0.766 | locus YCL029C, strain bik1, stronger effect = lower value 0.749 | locus YCL061C, strain MRC1, stronger effect = lower value 0.801 | locus YCL069W, strain vba3, stronger effect = lower value 0.662 | locus YDL035C, strain GPR1, stronger effect = lower value 0.849 | locus YDL040C, strain nat1, stronger effect = lower value 0.93 | locus YDL074C, strain BRE1, stronger effect = lower value 0.671 | locus YDL101C, strain DUN1, stronger effect = lower value 0.858 | locus YDL192W, strain arf1, stronger effect = lower value 0.731 | locus YDR101C, strain arx1, stronger effect = lower value 0.765 | locus YDR137W, strain rgp1, stronger effect = lower value 0.798 | locus YDR159W, strain sac3, stronger effect = lower value 0.742 | locus YDR162C, strain NBP2, stronger effect = lower value 0.782 | locus YDR195W, strain ref2 1.23 [resistant] | locus YDR297W, strain sur2, stronger effect = lower value 0.849 | locus YDR318W, strain mcm21, stronger effect = lower value 0.799 | locus YDR335W, strain msn5, stronger effect = lower value 0.773 | locus YDR388W, stronger effect = lower value 0.847 | locus YDR392W, strain spt3, stronger effect = lower value 0.172 | locus YDR502C, strain sam2, stronger effect = lower value 0.783 | locus YEL003W, strain gim4, stronger effect = lower value 0.814 | locus YEL037C, strain rad23, stronger effect = lower value 0.86 | locus YEL061C, strain CIN8 (second series), stronger effect = lower value 0.71 | locus YER015W, strain faa2, stronger effect = lower value 0.829 | locus YER016W, strain bim1, stronger effect = lower value 0.92 | locus YER110C, stronger effect = lower value 0.767 | locus YER111C, strain swi4, stronger effect = lower value 0.793 | locus YER155C, strain BEM2 (second series), stronger effect = lower value 0.25 | locus YER155C, strain BEM2, stronger effect = lower value 0.807 | locus YER167W, strain BCK2, stronger effect = lower value 0.9 | locus YGL078C, strain dbp3, stronger effect = lower value 0.884 | locus YGL086W, strain mad1, stronger effect = lower value 0.764 | locus YGL173C, strain kem1, stronger effect = lower value 0.833 | locus YGL227W, strain vid30, stronger effect = lower value 0.888 | locus YGL240W, strain doc1, stronger effect = lower value 0.566 | locus YGL248W, strain PDE1, stronger effect = lower value 0.801 | locus YGL253W, strain hxk2, stronger effect = lower value 0.501 | locus YGR135W, strain pre9, stronger effect = lower value 0.713 | locus YGR229C, strain SMI1, stronger effect = lower value 0.416 | locus YGR252W, strain gcn5, stronger effect = lower value 0.593 | locus YHR079C, strain IRE1 (second series), stronger effect = lower value 0.873 | locus YHR094C, strain hxt1, stronger effect = lower value 0.904 | locus YHR142W, strain chs7, stronger effect = lower value 0.367 | locus YHR200W, strain rpn10, stronger effect = lower value 0.798 | locus YIL066C, strain RNR3, stronger effect = lower value 0.833 | locus YIL125W, strain kgd1, stronger effect = lower value 0.886 | locus YIR030C, strain dcg1, stronger effect = lower value 0.794 | locus YJL092W, strain hpr5, stronger effect = lower value 0.879 | locus YJL095W, strain BCK1 (second series), stronger effect = lower value 0.562 | locus YJL129C, strain trk1, stronger effect = lower value 0.852 | locus YJL164C, strain tpk1, stronger effect = lower value 0.781 | locus YJL166W, strain qcr8, stronger effect = lower value 0.74 | locus YJL168C, strain set2, stronger effect = lower value 0.925 | locus YJL187C, strain SWE1 (second series), stronger effect = lower value 0.847 | locus YJR043C, strain POL32, stronger effect = lower value 0.64
0.72 (active) and 0.968 (inactive): locus YHR030C, strain SLT2, stronger effect = lower value

Source: PubChem BioAssay AID1159580 (chemical genetic matrix, 2015)
